HepG2 viability: counter-screen for TGF-b inhibitors: cytotoxicity in HepG2 cells; HepG2 CAGA-GFP viability, ATP luminescence, 18 h; Potency, µM (highest dose often 46.1 µM), without a hit: at the highest dose activity change, negative = cytotoxicity, actives largely listed as cytotoxic; 0.76% of 410,000 active; AID 588856
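CellTiter-Glo luminescence gave cytotoxicity after 18 hours at 37 degrees C. The cells were HepG2 CAGA-GFP in 1% FBS DMEM, stimulated with 500 pg/mL TGF-beta after compound addition. %Activity was normalised to no-cell wells (complete cell-killing) and DMSO (no toxicity), and curves were fitted and classified.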
TGFb SMAD3 inh: TGF-b pathway inhibition; HepG2 CAGA-GFP TGF-b/SMAD3 reporter, GFP fluorescence, 18 h; TGF-beta stimulated, 500 pg/mL final; Potency, µM (titrated, usually from 46.1 µM), for the others: at the top dose activity, negative = inhibition, hits mostly inhibitors; 1.2% of 410,000 active; also: % is scaled to controls: 0 for no effect and ±100 for the full control effect; nearly all actives have a fitted effect of over 65% in size
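Smad-responsive CAGA-GFP expression was quantified in HEPG2 cells exposed to compounds and 500 pg/mL final TGF-beta for 18 h at 37 degrees C; unstimulated wells defined full inhibition.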
HT1080NT lethal: kills 2HG-producing HT-1080-NT fibrosarcoma cells. Potency, µM (doses to about 46.1 µM), for inactives: at the highest dose activity, negative = less viability, hits mostly cytotoxic. 1.6% of 360,000 active. HT-1080-NT fibrosarcoma viability, CellTiter-Glo ATP luminescence, 48 h;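 also: NT is the 2HG producing partner of a matched IDH1 knockdown line; 0% = DMSO-treated cells and -100% = media-only wells without cells; nearly all actives have a fitted effect of over 55% in size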
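Luminescent CellTiter-Glo readout after 48 hours of compound exposure at 37 degrees C defined viability of HT-1080-NT cells. Activity was normalized to DMSO wells and cell-free media wells; concentration-response curves were fitted and assigned curve classes.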
HT1080 IDH1KD tx: toxicity to HT-1080 IDH1 knockdown cells (counter line); HT-1080 IDH1 knockdown viability, ATP luminescence, 48 h; Potency, µM (series often up to 46.1 µM), inactives show at the highest dose activity, negative = toxicity, hits mostly cytotoxic; 2% of 360,000 active; AID 686971;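 also: 0% = DMSO wells and -100% = cell-free medium wells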
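HT-1080-IDH1KD cells (IDH1 knocked down), 750/well in RPMI with 5% FBS, treated with compound 48 h at 37 degrees C. Viability by CellTiter-Glo luminescence, normalised to DMSO and no-cell wells; concentration-response curves classed.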
TDP1 cell CPT: growth inhibition of DT40 Tdp1-/-;hTDP1 cells with camptothecin (screen for TDP1 inhibitors) | 12% of 420,000 active | chicken DT40 Tdp1-/-;hTDP1 cells + 20 nM CPT, ATP luminescence, 48 h | AID 686979 | Potency, µM (series often up to 46.2 µM), for inactives: top-dose activity change, negative = growth inhibition, hits mostly inhibitors; also: % is scaled to controls: 0 for no effect and ±100 for the full control effect; nearly all actives have a fitted effect of over 55% in size
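Chicken DT40 Tdp1-/- cells stably complemented with human TDP1 were seeded at 400 cells/well in medium containing 20 nM camptothecin, exposed to pin-transferred compounds, and grown at 37 °C for at least 48 hr. Viability was read as ATP luminescence.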
DT40 TDP1 no CPT: qHTS for Inhibitors of human tyrosyl-DNA phosphodiesterase 1 (TDP1): qHTS in cells in absence of CPT; DT40 Tdp1-/- hTDP1 cells, no CPT, ATP luminescence, 48 h; Potency, µM (titrated, usually from 46.2 µM), inactives show top-dose activity change, negative = growth inhibition, most hits filed as inhibitors; 15% of 420,000 active; also: % is scaled to controls: 0 for no effect and ±100 for the full control effect; nearly all actives have a fitted effect of over 55% in size
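DT40 Tdp1-/-;hTDP1 cells, no CPT (DMSO vehicle only), 400 cells/well; compounds pin-transferred; ≥48 hr, 37 °C; CellTiter-Glo 30 min RT dark, luminescence read.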
An asterisk follows results filed as active. This is a sample that favours compounds with a hit; in the whole collection about 17% have one here. Calls follow the shape of the dose curve; as a rule, active = well fitted curve in the direction sought with a large enough effect; inconclusive = small, poorly fitted or top-dose-only effect, or another doubt; inactive = no such curve, though single readings can be large; an effect the other way counts as inactive or inconclusive. Potency is read from the fitted curve at half-maximal effect.

Screening CCOc1ccc(-c2nnc(-c3ccccc3)n2-c2ccccc2)cc1 returned HepG2 viability 1%, TGFb SMAD3 inh -14%, HT1080NT lethal 2%, HT1080 IDH1KD tx 11%, TDP1 cell CPT inconclusive and DT40 TDP1 no CPT 10µM*.
For COc1ccccc1CNC(=O)c1ccc2c(c1)nnn2C1CCCC1 the results were HepG2 viability -22%, TGFb SMAD3 inh 11%, TDP1 cell CPT 18µM* and DT40 TDP1 no CPT 16µM*.
For O=C(CN(c1ccc2c(c1)OCCO2)S(=O)(=O)c1ccccc1)NCc1ccc(Cl)cc1 the results were HepG2 viability 15%, TGFb SMAD3 inh -2%, HT1080NT lethal -2%, HT1080 IDH1KD tx -4%, TDP1 cell CPT inconclusive and DT40 TDP1 no CPT inconclusive.
CC1CN(C(=O)N2CCC(C(=O)NCc3ccccc3F)CC2)c2cc(Cl)ccc2O1 (stereo unspecified) was read as HepG2 viability -29%, TGFb SMAD3 inh -15%, TDP1 cell CPT 21µM* and DT40 TDP1 no CPT 15µM*.
`c1ccc(COC2CCCN(Cc3nc(-c4cnccn4)no3)C2)nc1` (stereo unspecified) gave HepG2 viability 25%, TGFb SMAD3 inh 18%, HT1080NT lethal 7%, HT1080 IDH1KD tx 2%, TDP1 cell CPT -3% and DT40 TDP1 no CPT 17%.
For COc1ccc(C(=O)NC(=S)NNC(=O)c2ccco2)cc1 the results were HepG2 viability -13%, TGFb SMAD3 inh 3%, HT1080NT lethal -26%, HT1080 IDH1KD tx inconclusive, TDP1 cell CPT 18µM* and DT40 TDP1 no CPT 21µM*.
For CCOC(=O)C1C(=O)NC(C(=O)OCC)(C(=O)OCC)C1CC (stereo unspecified) the results were HepG2 viability 8%, TGFb SMAD3 inh 6%, HT1080NT lethal 21%, HT1080 IDH1KD tx 18%, TDP1 cell CPT -1% and DT40 TDP1 no CPT -4%.
`COc1ccc(NC(=O)C2(C)CCN2C)cc1OC` (stereo unspecified) gave HepG2 viability -7%, TGFb SMAD3 inh 2%, HT1080NT lethal 9%, HT1080 IDH1KD tx 24%, TDP1 cell CPT -9% and DT40 TDP1 no CPT -5%.
Cc1ccc(-c2nn3c(C)nnc3c3ccccc23)cc1S(=O)(=O)N(C)CCO was read as HepG2 viability -21%, TGFb SMAD3 inh -25%, HT1080NT lethal -2%, HT1080 IDH1KD tx -1%, TDP1 cell CPT inconclusive and DT40 TDP1 no CPT inconclusive.
CC(=O)OCC1OC(n2ccc3ccccc32)C(OC(C)=O)C(OC(C)=O)C1OC(C)=O (stereo unspecified) was read as HepG2 viability 0%, TGFb SMAD3 inh inconclusive, HT1080NT lethal 18%, HT1080 IDH1KD tx 22%, TDP1 cell CPT inconclusive and DT40 TDP1 no CPT inconclusive.
Screening CC(C)=NNc1nc(-c2ccccc2)c(C)s1 returned HepG2 viability -1%, TGFb SMAD3 inh 4%, HT1080NT lethal -8%, HT1080 IDH1KD tx -8%, TDP1 cell CPT inconclusive and DT40 TDP1 no CPT inconclusive.
For Fc1ccc(/C=N/NC(=S)Nc2ccc(Cl)cc2Cl)cc1 the results were HepG2 viability 0%, TGFb SMAD3 inh 1%, HT1080NT lethal inconclusive, HT1080 IDH1KD tx inconclusive, TDP1 cell CPT 7.3µM* and DT40 TDP1 no CPT 5.2µM*.
For O=C(Nc1cccc(C(F)(F)F)c1)c1csc([C@@H]2O[C@H](CO)[C@H](O)[C@H](O)[C@H]2O)n1 the results were HepG2 viability 13%, TGFb SMAD3 inh 3%, HT1080NT lethal 4%, HT1080 IDH1KD tx inconclusive, TDP1 cell CPT -5% and DT40 TDP1 no CPT -5%.
COc1ccc(NC(C)=O)cc1S(=O)(=O)NCc1ccc2c(c1)OCO2 was read as HepG2 viability -5%, TGFb SMAD3 inh 3%, HT1080NT lethal -1%, HT1080 IDH1KD tx 1%, TDP1 cell CPT -10% and DT40 TDP1 no CPT -17%.
`O=C(CCc1ccc(Oc2cc([N+](=O)[O-])cc([N+](=O)[O-])c2)cc1)N1CCCCCC1` gave HepG2 viability -38%, TGFb SMAD3 inh 18µM*, HT1080NT lethal -13%, HT1080 IDH1KD tx -14%, TDP1 cell CPT 18µM* and DT40 TDP1 no CPT inconclusive.
`c1csc(C(c2nnnn2C2CCCCC2)N2CCCC3(CCCCC3)C2)c1` (stereo unspecified) gave HepG2 viability -11%, TGFb SMAD3 inh -10%, HT1080NT lethal 5%, HT1080 IDH1KD tx 1%, TDP1 cell CPT inconclusive and DT40 TDP1 no CPT 23µM*.
For CSc1ncc(C(=O)Nc2c(C)cccc2C)c(-c2ccccc2)n1 the results were HepG2 viability 1%, TGFb SMAD3 inh 0%, TDP1 cell CPT -11% and DT40 TDP1 no CPT -15%.
For C[C@H]1CN([C@@H](C)CO)C(=O)Cc2cc(NC(=O)CCC(F)(F)F)ccc2O[C@H]1CN(C)Cc1ccc(C(F)(F)F)cc1 the results were HepG2 viability -21%, TGFb SMAD3 inh inconclusive, HT1080NT lethal inconclusive, HT1080 IDH1KD tx inconclusive, TDP1 cell CPT inconclusive and DT40 TDP1 no CPT inconclusive.
`Cn1c(OCc2cccnc2)nc2c1c(=O)n(Cc1ccc(F)cc1)c(=O)n2C` gave HepG2 viability -25%, TGFb SMAD3 inh -34%, HT1080NT lethal 0%, HT1080 IDH1KD tx 1%, TDP1 cell CPT 21µM* and DT40 TDP1 no CPT 12µM*.
`CCC1=[N+](C)CCn2c(C)ccc21` gave HepG2 viability -19%, TGFb SMAD3 inh 1%, HT1080NT lethal 0%, HT1080 IDH1KD tx 0%, TDP1 cell CPT -7% and DT40 TDP1 no CPT -25%.
`CCOc1ccc(-c2ccc(NS(=O)(=O)c3cc(C)c(C)cc3C)cc2)nn1` gave HepG2 viability -4%, TGFb SMAD3 inh inconclusive, TDP1 cell CPT 23µM* and DT40 TDP1 no CPT 18µM*.
Screening CCC1(C2CCN(C(=O)c3ccccc3Cl)CC2)NC(=O)N(CCc2scnc2C)C1=O (stereo unspecified) returned TDP1 cell CPT 19% and DT40 TDP1 no CPT -9%.
COc1ccc(N=C2SCC(=O)N2C)cc1 was read as HepG2 viability -15%, TGFb SMAD3 inh -7%, HT1080NT lethal 1%, HT1080 IDH1KD tx 4%, TDP1 cell CPT -10% and DT40 TDP1 no CPT 4%.
`CCc1noc(C)c1C(=O)N1CCSC1=Nc1cccc(Cl)c1C` gave HepG2 viability 4%, TGFb SMAD3 inh inconclusive, HT1080NT lethal -2%, HT1080 IDH1KD tx inconclusive, TDP1 cell CPT inconclusive and DT40 TDP1 no CPT 23µM*.
For FC(F)Sc1ccc(N=C2NN=C(c3ccc4c(c3)OCCO4)CS2)cc1 the results were HepG2 viability -25%, TGFb SMAD3 inh inconclusive, HT1080NT lethal inconclusive, HT1080 IDH1KD tx inconclusive, TDP1 cell CPT 18µM* and DT40 TDP1 no CPT 21µM*.
Screening O=C(CNS(=O)(=O)c1ccc(Br)cc1)Nc1ccc2c(c1)OCCO2 returned HepG2 viability 0%, TGFb SMAD3 inh -1%, HT1080NT lethal 3%, HT1080 IDH1KD tx 5%, TDP1 cell CPT 4% and DT40 TDP1 no CPT 5%.
